Experimental data reported in PubChem BioAssay (Tox21).
Records with an inconclusive call do not appear. Active and inactive are the calls of the source. Unless noted, the call rests on the fitted dose curve.

Tests used:
[1] = target: Gonadotropin-releasing hormone receptor (Homo sapiens) (UniProt P30968); assay: Human gonadotropin-releasing hormone receptor (GnRHR) small molecule agonists, calcium flux assay in GnRHR-HEK293 cells (AID 1920063); further: nearly all actives have a fitted effect of over 35% in size
In short: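 HEK293 cells stably expressing human GnRHR were dye-loaded for 1 h at 37 C. Compound was added in agonist mode and fluorescence (Ex/Em 480/540) recorded kinetically for 3 min. Fifteen concentrations, triplicates.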

[2] = target: KiSS-1 receptor (Homo sapiens) (UniProt Q969F8); assay: Human kisspeptin (KISS1R) small molecule agonists, calcium flux assay in KISS1R-HEK293 cells (AID 1920064; active means well fitted activation curve with a large enough effect in the repeat runs)
In short: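 HEK293 cells stably expressing human KISS1R were loaded with calcium dye for 1 h at 37 C, then given compound; fluorescence (Ex/Em 480/540) was read kinetically for 3 min. Fifteen concentrations, triplicate.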

[3] = G protein-coupled receptor (GPCR) small molecule agonists, calcium flux assay: HEK293 wild type cell line counter screen (AID 1920065)
In short: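 Wild-type HEK293 cells plated 18 h, loaded with calcium dye 1 h at 37 C, then compounds added in agonist mode (ATP as positive control). Kinetic fluorescence Ex/Em 480/540 recorded 3 min at 1 sec intervals; 15 concentrations, triplicate.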

[4] = p53 small molecule agonists, cell-based qHTS assay with human liver microsomes (AID 1963577);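 further: p53 response element beta-lactamase reporter cells with liver microsomes plus NADPH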
In short: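 Steps: plate p53RE-bla cells, incubate 5 h at 37 C; add compound in DMSO; add microsomes (0.5 mg/mL final) and NADPH (0.5 mg/mL final); incubate 16 h at 37 C; add LiveBLAzer, 2 h RT; read fluorescence.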

[5] = p53 small molecule agonists, cell-based qHTS assay with rat liver microsomes (AID 1963578)
In short: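 Metabolic activation is supplied by rat liver microsomes with NADPH (each 0.5 mg/mL final). p53RE-bla cells incubate with compound 16 h at 37 C; reporter activity is measured by LiveBLAzer fluorescence.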

[6] = p53 small molecule agonists, cell-based qHTS assay with human liver microsomes: qHTS cell viability counter screen (AID 1963579); further: nearly all actives have a fitted effect of over 45% in size
In short: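 After the 460/530 nm beta-lactamase read, CellTiter-Glo was added to the same wells and luminescence measured after 30 min at room temperature, giving viability of p53RE-bla cells treated 16 h with compounds plus microsomes and NADPH.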

[7] = p53 small molecule agonists, cell-based qHTS assay (AID 1963582; active means well fitted activation curve with a large enough effect in the signal ratio in the repeat runs, not every such curve was filed as active; the % refers to the signal ratio)
In short: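 p53RE-bla reporter cells, compounds added in DMSO after 5 h plating, incubated 16 h at 37 C. Beta-lactamase read via 2 h room-temperature LiveBLAzer B/G FRET substrate, fluorescence intensity.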

[8] = target: 5-hydroxytryptamine receptor 2A (Homo sapiens) (UniProt P28223); assay: 5-hydroxytryptamine receptor 2A (HTR2A) small molecule antagonists, cell-based qHTS assay (AID 1963586); further: nearly all actives have a fitted effect of over 45% in size
In short: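 Antagonist-mode intracellular calcium assay: DOI (4 nM) added after 5 min compound pre-incubation at room temperature to dye-loaded HTR2A-CHO cells. Fluorescence followed for 3 min, sampled every second.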

[9] = target: 5-hydroxytryptamine receptor 2A (Homo sapiens) (UniProt P28223); assay: 5-hydroxytryptamine receptor 2A (HTR2A) small molecule agonists, cell-based qHTS assay (AID 1963587); further: nearly all actives have a fitted effect of over 30% in size
In short: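 HTR2A-CHO cells, plated 18 h at 37 C/5% CO2, dye-loaded 1 h at 37 C; compounds in DMSO added by pin tool (agonist mode). Intracellular calcium flux read as kinetic fluorescence on FDSS over 2 min at 1 s intervals.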

[10] = target: Muscarinic acetylcholine receptor M1 (Homo sapiens) (UniProt P11229); assay: Cholinergic receptor muscarinic 1 (CHRM1) small molecule antagonists, cell-based qHTS assay (AID 1963588); further: nearly all actives have a fitted effect of over 40% in size
In short: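 CHRM1-CHO calcium-flux assay, antagonist mode. Cells were seeded 18 h, dye-loaded 1 h at 37 C and given compound for 5 min at RT, then acetylcholine was added at 50nM. FDSS fluorescence was read 3 min; 15 concentrations, three runs.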

[11] = cAMP Responsive Elements (CRE) small molecule agonists, cell-based qHTS assay (AID 1963590)
In short: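 CRE-bla HEK 293T cells, 2,000/well in DMEM with 10% dialyzed FBS and 25 mM HEPES, pre-incubated 18 h at 37 C, then exposed to compound 3 h at 37 C. Beta-lactamase reporter read with LiveBLAzer B/G FRET substrate after 2 h at room temperature.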

[12] = cAMP Responsive Elements (CRE) small molecule antagonists, cell-based qHTS assay (AID 1963591; active means well fitted inhibition curve with a large enough effect in the signal ratio in the repeat runs, not every such curve was filed as active; the % refers to the signal ratio)
In short: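 CRE-bla HEK293T cells plated 18 h, then given compound plus NKH477 at 0.25 uM final for 3 h at 37C. Beta-lactamase reporter read with LiveBLAzer B/G FRET substrate after 2 h at room temperature.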

[13] = target: Beta-2 adrenergic receptor (Homo sapiens) (UniProt P07550); assay: Adrenergic beta2 receptor (ADRB2) small molecule antagonists, cell-based qHTS assay (AID 1963592); further: series mostly up to about 92 µM; nearly all actives have a fitted effect of over 50% in size
In short: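 Cells (CHO, stable ADRB2 overexpression) incubated 18-20hr at 37C; compounds added from DMSO; agonist mix (1nM isoproterenol, 100uM IBMX, 25uM Ro-20-1724) added; 0.5hr RT; d2-cAMP and anti-cAMP-cryptate added; 1hr RT; 665/615 nm read.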

[14] = target: D(2) dopamine receptor (Homo sapiens) (UniProt P14416); assay: Dopamine D2 receptor (DRD2) small molecule agonists, cell-based qHTS assay (AID 1963594); further: nearly all actives have a fitted effect of over 35% in size
In short: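 HEK293 cells stably expressing DRD2 were cultured 24 h at 37 C, then given Ro20-1724 (0.1 mM final) and compounds for 10 min at room temperature. NKH477 (200nM) was then added for 30 min. cAMP was read by HTRF.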

[15] = target: D(2) dopamine receptor (Homo sapiens) (UniProt P14416); assay: Dopamine D2 receptor (DRD2) small molecule antagonists, cell-based qHTS assay (AID 1963595; active means well fitted inhibition curve with a large enough effect in the signal ratio in the repeat runs, with a control signal flat; the % refers to the signal ratio)
In short: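 HEK293 cells stably expressing DRD2, preincubated with 0.1 mM Ro20-1724 and compounds 10 min, were stimulated with 200 nM NKH477 plus 12 nM quinpirole for 30 min at room temperature; cAMP measured by HTRF (665/620 nm).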

[16] = p53 small molecule agonists, cell-based qHTS assay with rat liver microsomes: qHTS cell viability counter screen (AID 1963580); further: nearly all actives have a fitted effect of over 45% in size
In short: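 p53RE-bla HCT-116 cells (4,000/well) rested 5 h at 37 C, then given Tox21 compounds in DMSO with rat liver microsomes (0.5 mg/mL final) plus NADPH (0.5 mg/mL final) for 16 h at 37 C. Viability read by CellTiter-Glo luminescence after 30 min at room temperature.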

[17] = p53 small molecule agonists, cell-based qHTS assay: qHTS cell viability counter screen (AID 1963581); further: nearly all actives have a fitted effect of over 45% in size
In short: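 p53RE-bla HCT-116 cells, compounds added 5 h after plating and incubated 16 h at 37 C. Cytotoxicity measured in the same wells as intracellular ATP by CellTiter-Glo luminescence after 30 min at room temperature.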

[18] = target: Muscarinic acetylcholine receptor M1 (Homo sapiens) (UniProt P11229); assay: Cholinergic receptor muscarinic 1 (CHRM1) small molecule agonists, cell-based qHTS assay (AID 1963589); further: nearly all actives have a fitted effect of over 35% in size
In short: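 CHO cells stably expressing human CHRM1 were loaded with calcium dye for 1 h at 37 C, then compound was added in agonist mode. Intracellular calcium fluorescence was followed kinetically at 1 s intervals. Fifteen concentrations were tested in three independent runs.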

[19] = target: Beta-2 adrenergic receptor (Homo sapiens) (UniProt P07550); assay: Adrenergic beta2 receptor (ADRB2) small molecule agonists, cell-based qHTS assay (AID 1963593);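 further: CHO cells stably overexpressing human ADRB2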
In short: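 CHO cells stably over-expressing ADRB2 were plated overnight at 37C, then dosed with compounds plus a stimulation mix containing 100uM IBMX and 25uM Ro-20-1724 for 0.5hr at room temperature. cAMP was measured by HTRF competition, 1hr.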

Measured: Potency

Sequence of KiSS-1 receptor (Homo sapiens) (Q969F8 whole entry, looked up): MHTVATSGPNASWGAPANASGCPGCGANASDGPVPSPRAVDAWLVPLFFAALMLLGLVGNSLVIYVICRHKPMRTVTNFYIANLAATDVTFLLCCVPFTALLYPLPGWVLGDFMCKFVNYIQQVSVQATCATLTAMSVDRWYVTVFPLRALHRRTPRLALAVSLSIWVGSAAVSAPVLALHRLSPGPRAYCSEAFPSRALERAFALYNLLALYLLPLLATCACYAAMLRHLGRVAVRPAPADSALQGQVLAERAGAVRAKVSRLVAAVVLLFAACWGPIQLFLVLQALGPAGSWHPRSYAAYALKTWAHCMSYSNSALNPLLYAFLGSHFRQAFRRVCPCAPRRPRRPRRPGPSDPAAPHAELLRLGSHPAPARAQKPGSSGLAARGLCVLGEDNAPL
Sequence of Muscarinic acetylcholine receptor M1 (Homo sapiens) (P11229 whole entry, looked up): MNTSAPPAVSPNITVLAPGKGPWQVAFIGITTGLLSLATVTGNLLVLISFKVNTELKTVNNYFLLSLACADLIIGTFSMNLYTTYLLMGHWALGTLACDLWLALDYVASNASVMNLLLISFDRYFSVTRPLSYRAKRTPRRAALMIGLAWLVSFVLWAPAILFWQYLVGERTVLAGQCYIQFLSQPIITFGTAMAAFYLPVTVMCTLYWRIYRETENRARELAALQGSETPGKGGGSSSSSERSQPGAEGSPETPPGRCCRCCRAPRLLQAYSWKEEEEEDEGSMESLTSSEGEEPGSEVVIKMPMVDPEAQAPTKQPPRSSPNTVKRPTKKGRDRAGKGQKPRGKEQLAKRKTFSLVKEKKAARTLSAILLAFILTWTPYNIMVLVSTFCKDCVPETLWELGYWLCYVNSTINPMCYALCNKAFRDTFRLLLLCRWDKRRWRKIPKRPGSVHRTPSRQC
Sequence of Beta-2 adrenergic receptor (Homo sapiens) (P07550 whole entry, looked up): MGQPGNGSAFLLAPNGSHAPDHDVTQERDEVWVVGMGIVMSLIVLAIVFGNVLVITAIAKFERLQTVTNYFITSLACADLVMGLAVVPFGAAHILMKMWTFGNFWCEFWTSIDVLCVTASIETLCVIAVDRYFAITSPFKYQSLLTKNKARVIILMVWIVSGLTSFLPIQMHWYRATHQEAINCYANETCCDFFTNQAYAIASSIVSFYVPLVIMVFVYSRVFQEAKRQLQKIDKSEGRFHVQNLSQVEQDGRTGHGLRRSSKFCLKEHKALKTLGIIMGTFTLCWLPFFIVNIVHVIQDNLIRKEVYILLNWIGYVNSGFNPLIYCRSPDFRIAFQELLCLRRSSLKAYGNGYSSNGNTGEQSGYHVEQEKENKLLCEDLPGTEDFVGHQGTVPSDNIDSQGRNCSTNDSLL
Sequence of 5-hydroxytryptamine receptor 2A (Homo sapiens) (P28223 whole entry, looked up): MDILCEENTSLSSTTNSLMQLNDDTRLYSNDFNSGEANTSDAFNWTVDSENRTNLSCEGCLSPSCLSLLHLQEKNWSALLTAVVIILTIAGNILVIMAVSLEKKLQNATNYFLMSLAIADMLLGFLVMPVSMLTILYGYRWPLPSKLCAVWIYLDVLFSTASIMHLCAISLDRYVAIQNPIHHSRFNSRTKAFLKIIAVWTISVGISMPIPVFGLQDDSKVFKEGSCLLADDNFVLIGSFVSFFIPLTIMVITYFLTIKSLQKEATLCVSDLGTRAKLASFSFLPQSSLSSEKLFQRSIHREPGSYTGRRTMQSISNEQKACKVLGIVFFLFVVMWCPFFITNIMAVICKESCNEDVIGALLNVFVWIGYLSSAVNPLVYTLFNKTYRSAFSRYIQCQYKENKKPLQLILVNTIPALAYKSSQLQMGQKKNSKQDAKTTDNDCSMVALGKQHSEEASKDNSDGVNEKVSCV
Sequence of D(2) dopamine receptor (Homo sapiens) (P14416 whole entry, looked up): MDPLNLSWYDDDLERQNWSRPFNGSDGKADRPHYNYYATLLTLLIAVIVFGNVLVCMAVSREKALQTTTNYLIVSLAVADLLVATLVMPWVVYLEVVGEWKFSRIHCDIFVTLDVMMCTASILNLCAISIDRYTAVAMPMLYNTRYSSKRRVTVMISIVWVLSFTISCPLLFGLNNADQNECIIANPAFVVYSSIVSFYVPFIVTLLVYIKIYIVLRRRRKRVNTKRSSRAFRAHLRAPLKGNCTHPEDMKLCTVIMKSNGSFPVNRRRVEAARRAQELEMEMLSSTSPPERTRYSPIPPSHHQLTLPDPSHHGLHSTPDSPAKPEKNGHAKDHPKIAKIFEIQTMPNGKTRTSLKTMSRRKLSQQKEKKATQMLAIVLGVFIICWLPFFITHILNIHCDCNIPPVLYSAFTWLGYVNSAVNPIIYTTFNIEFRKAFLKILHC
Sequence of Gonadotropin-releasing hormone receptor (Homo sapiens) (P30968 whole entry, looked up): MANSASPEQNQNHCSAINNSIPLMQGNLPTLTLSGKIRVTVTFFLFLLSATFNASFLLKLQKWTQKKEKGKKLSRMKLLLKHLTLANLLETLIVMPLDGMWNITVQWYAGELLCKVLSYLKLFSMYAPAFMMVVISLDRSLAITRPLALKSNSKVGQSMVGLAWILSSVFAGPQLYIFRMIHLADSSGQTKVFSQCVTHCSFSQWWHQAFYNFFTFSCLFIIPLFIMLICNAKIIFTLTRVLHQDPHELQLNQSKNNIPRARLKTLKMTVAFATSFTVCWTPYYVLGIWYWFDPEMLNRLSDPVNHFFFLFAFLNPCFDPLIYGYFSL

CC(=O)Nc1cccc(N)c1
inactive: [1] | [2] | [3] | [4] | [5] | [6] | [7] | [8] | [9] | [10] | [11] | [12] | [13] | [14] | [15]

COCCOC[C@H](CC1(C(=O)NC2CCC(C(=O)O)CC2)CCCC1)C(=O)Oc1ccc2c(c1)CCC2 (stereo partly drawn)
inactive: [1] | [2] | [3] | [4] | [5] | [6] | [16] | [17] | [8] | [10] | [18] | [13] | [14] | [15]

CC(=O)[O][Al]
inactive: [1] | [2] | [3] | [4] | [5] | [6] | [16] | [17] | [7] | [8] | [10] | [18] | [11] | [12] | [13] | [19] | [14] | [15]

C[C@@H](O[C@H]1OCCN(Cc2n[nH]c(=O)[nH]2)[C@H]1c1ccc(F)cc1)c1cc(C(F)(F)F)cc(C(F)(F)F)c1
inactive: [1] | [2] | [3] | [4] | [5] | [6] | [16] | [7] | [10] | [18] | [13] | [14] | [15]

COC(=O)C1=C(C)NC(C)=C(C(=O)OCCCN2CCC(c3ccccc3)(c3ccccc3)CC2)C1c1cccc([N+](=O)[O-])c1 (stereo not drawn)
inactive: [1] | [2] | [3] | [4] | [5] | [6] | [16] | [17] | [8] | [9] | [10] | [18] | [13] | [14] | [15]

ClC(Cl)Cl
inactive: [1] | [2] | [3] | [4] | [5] | [6] | [17] | [7] | [11] | [12] | [13] | [14] | [15]

CSc1ccc(O)cc1C
inactive: [1] | [2] | [3] | [4] | [5] | [6] | [16] | [17] | [7] | [8] | [10] | [18] | [11] | [12] | [13]

O=[N+]([O-])c1cccc(S(=O)(=O)O)c1
inactive: [1] | [2] | [3] | [4] | [5] | [6] | [17] | [7] | [8] | [9] | [10] | [18] | [13] | [14] | [15]
